Bioassay records as filed in PubChem.
USP8 inh: inhibitors of human USP8 deubiquitinase; P40818; purified USP8, Ub-rhodamine cleavage fluorescence, 30 min; inhibition, % at 20 µM; 47,000 compounds, 4.2% hits
USP30 block: human USP30 deubiquitinase inhibition; Q70CQ3; purified USP30, Ub-rhodamine cleavage fluorescence; inhibition, % at 25 µM; 47,000 compounds, 5.3% hits
USP28 inh: blocks human USP28 ubiquitin-rhodamine cleavage | 47,000 compounds, 3% hits | AID 1645857 | inhibition, % at 25 µM | Q96RU2 | purified USP28, Ub-rhodamine cleavage fluorescence, 30 min
USP17 inh: human USP17-like deubiquitinase inhibition; purified USP17, Ub-rhodamine cleavage fluorescence, 3 h; 47,000 compounds, 6.5% hits; A8MUK1; inhibition, % at 50 µM
Target sequence (A8MUK1 whole entry, looked up): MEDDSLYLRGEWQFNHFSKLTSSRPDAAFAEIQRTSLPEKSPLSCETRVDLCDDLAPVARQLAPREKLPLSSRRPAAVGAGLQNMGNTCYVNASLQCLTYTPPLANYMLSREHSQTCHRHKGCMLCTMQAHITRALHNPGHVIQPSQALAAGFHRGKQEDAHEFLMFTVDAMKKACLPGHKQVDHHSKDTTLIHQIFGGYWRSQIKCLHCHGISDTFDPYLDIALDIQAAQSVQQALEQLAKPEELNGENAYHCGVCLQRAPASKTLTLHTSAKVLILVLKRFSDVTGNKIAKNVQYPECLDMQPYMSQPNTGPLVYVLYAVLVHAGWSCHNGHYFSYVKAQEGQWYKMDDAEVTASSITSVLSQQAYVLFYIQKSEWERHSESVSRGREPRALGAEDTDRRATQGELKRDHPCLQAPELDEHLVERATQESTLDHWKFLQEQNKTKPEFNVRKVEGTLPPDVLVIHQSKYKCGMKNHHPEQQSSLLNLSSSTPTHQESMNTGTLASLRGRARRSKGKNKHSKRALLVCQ
USP10 inh: blocks human USP10 ubiquitin-rhodamine cleavage; 47,000 compounds, 1.1% hits; inhibition, % at 20 µM; AID 1645856; purified USP10, Ub-rhodamine fluorescence, 60 min
Active calls of the source: *; x = no result shown. The list is not random: actives were taken first. Their share in the collection is about 14%. Cut-off read from the data, not from the text of the source: active = inhibition above about 30%; inactive = the rest.

SMILES | USP8 inh | USP30 block | USP28 inh | USP17 inh | USP10 inh
Cc1cccc(C)c1NC(=O)C(c1ccccc1)N(Cc1ccccc1)C(=O)C1CCC(=O)N1 (centres undefined) | -4.8 | -54.2 | -16.5 | -16.8 | -1.7
CCOc1ccc(-c2nnc(NC(=O)C3CCN(S(=O)(=O)c4ccc5c(c4)CCC5)CC3)o2)cc1 | -120.4 | 28.3 | 11.8 | 8.9 | 43.8*
O=C(NC1CCCCC1)C(c1ccc(F)cc1)N(Cc1ccccc1)C(=O)CN1C(=O)c2ccccc2S1(=O)=O (centres undefined) | 17.0 | 44.6* | 15.2 | 7.2 | 28.5
O=C1N(Cc2cccc(Cl)c2)CCN1c1ccc(F)cc1F | 1.2 | 8.6 | 47.8* | 0.0 | 0.1
O=c1ccc(-c2noc(-c3cccc4[nH]ccc34)n2)c[nH]1 | -27.5 | -275.0 | -53.3 | -8.6 | -8.4
CCOc1ccccc1NC(=O)Cn1c(=O)n(CCCC(=O)N2CCc3ccccc3C2)c(=O)c2ccccc21 | 7.1 | 44.8* | 24.2 | 14.8 | 19.4
O=C(Cc1ccc(F)cc1)Nc1ccc(N2CCOCC2)cc1 | -6.5 | -14.8 | -9.8 | -17.4 | -3.4
CCN1CCN(c2nc3cc(C(=O)OC)ccc3c(=O)n2-c2ccccc2)CC1 | 8.5 | -4.8 | -4.3 | 1.3 | -0.6
Cc1cc(-c2cnc(N(C)C)nc2-c2ccc(CNC(=O)C3CCCO3)cc2)on1 (centres undefined) | -12.3 | 0.5 | 0.6 | -1.2 | -3.1
Cc1cc(O)cc(Oc2cc(C)cc(O)c2)c1 | -65.0 | 30.3* | 18.7 | 4.0 | -8.7
Cc1cccc(-n2nc(C)c3c2NC(=O)CC3C(=O)c2cc3ccccc3o2)c1C (centres undefined) | -16.9 | -3.4 | 14.4 | -13.8 | -1.2
Cc1ccc(NC(=O)Cc2nnc3ccc(-c4nc(C)no4)cn23)c(C)c1 | -134.1 | 9.1 | 0.3 | 9.8 | 2.6
O=C(CSc1ccc2ccccc2c1)Nc1ccc2c(c1)OCCCO2 | -65.8 | 12.3 | 21.4 | 4.0 | 4.7
CCOC(=O)CSc1cc(CS(=O)c2ccc(Cl)cc2)nc(-c2ccccc2)n1 (centres undefined) | 12.1 | 40.9* | 22.3 | 26.6 | 14.3
COCCn1c(C)cc(C(=O)CSc2ccc(Cl)cc2)c1C | 16.1 | -13.0 | 30.1* | 20.3 | -1.3
Cc1nnc(NC(=O)C2CCN(C(=O)c3ccccc3Cl)CC2)s1 | -7.3 | 0.3 | 5.2 | -0.8 | -1.3
CCOc1ccc(S(=O)(=O)Nc2ccc[nH]c2=O)cc1 | 8.7 | -1.3 | 15.8 | 87.4* | 1.5
Cc1ccc(CNC(=O)c2cccc(N3C(=O)N4CCc5c([nH]c6ccccc56)[C@@]4(C)C3=O)c2)cc1 | -0.1 | 17.8 | 6.3 | 63.7* | 20.3
O=C(CC1SC(N2CCOCC2)=NC1=O)Nc1cccc([N+](=O)[O-])c1 (centres undefined) | -47.8 | 31.1* | 0.6 | 15.2 | 1.2
Cn1c(=O)[nH]c(=O)c2c1nc(N1CCc3ccccc3C1)n2CCSc1nnnn1-c1ccccc1 | 86.5* | 2.6 | 6.4 | 19.6 | 18.9
CCn1c(=O)c2sc(N3CCCC3)nc2n(CC(=O)Nc2cccc(Cl)c2C)c1=O | 5.0 | 23.7 | -2.4 | 2.4 | -4.2
CCOc1ccc(CCNC(=O)c2cc3c(s2)CS(=O)(=O)C3)cc1OCC | 21.3 | 6.5 | 39.4* | x | -5.5
O=C(COc1ccccc1-c1nnc(-c2ccccc2)o1)NCc1ccccc1F | 9.1 | -1.6 | -9.0 | 4.9 | 10.8
O=C(c1cnc2n1CC(c1cccc(C(F)(F)F)c1)CC2)N1CCN(CCO)CC1 (centres undefined) | 11.2 | 10.7 | 7.1 | 3.6 | -2.5
CCOC(=O)c1csc(-c2cc(C)on2)n1 | 9.5 | 7.4 | 3.9 | 5.8 | 2.1
SMILES | USP8 inh | USP30 block | USP28 inh | USP17 inh | USP10 inh
C[C@@H]1OC(=O)/C=C/[C@@H](O)[C@H](C)OC(=O)C[C@H](C)OC(=O)/C=C/[C@H]1O | 1.4 | 17.1 | 4.4 | 6.0 | -0.1
N#Cc1ccccc1OCC(=O)NCc1ccc2c(c1)OCO2 | -16.3 | -20.3 | -11.2 | -12.6 | -2.0
CCc1c(-c2ccccc2)n(CC(O)c2ccccc2)c2nc3c(c(=O)n(C)c(=O)n3C)n12 (centres undefined) | -124.9 | 5.0 | 12.6 | -6.3 | 0.6
CCCCN(C)C(=O)/C(=C\c1ccc(C)cc1)n1ccccc1=O | -24.0 | -23.9 | -9.5 | -9.4 | -4.1
CCOc1ccc(CCNC(=O)c2ccc3c(c2)N(CC)C(=O)c2ccccc2S3)cc1OCC | 9.2 | -1.5 | 60.2* | 0.3 | 7.0
O=C1/C(=C/c2ccccc2)CC/C1=C\c1ccccc1 | 44.3* | 16.9 | 13.8 | 26.4 | 8.8
O=C(O)c1cccc(NC(=O)C(Sc2cccc(NC(=O)c3cccc(Cl)c3)c2)c2ccccc2)c1 (centres undefined) | 3.4 | -3.6 | 26.1 | 41.6* | 46.0*
Cn1c(NC(=O)c2ccco2)c(-c2cccs2)c(=O)c2ccccc21 | 34.1* | -184.6 | -19.0 | 9.6 | -6.0
Cc1sc2ncnc(OCC(=O)c3cc(F)ccc3F)c2c1C | -0.1 | 6.9 | -4.8 | 2.1 | 3.4
COc1cccc(/C=C/C(=O)Nc2ccc(N3CCOCC3)cc2)c1OC | 22.7 | 12.7 | 59.6* | 30.4* | 2.8
CC(=O)c1cnc(-c2ccccn2)s1 | 43.5* | -25.6 | -0.1 | 3.3 | -4.0
CC1=C(C(=O)Nc2c(C)cc(C)cc2C)C2(CCC(C)CC2)OC1=O (centres undefined) | -10.3 | -13.8 | -8.3 | 34.3* | -0.7
COc1cccc(Cc2nc(-c3nnn(Cc4ccc(F)cc4)c3C)no2)c1 | 0.6 | -34.0 | 2.7 | 0.4 | -3.7
O=C(Nc1ccc2c(c1)OCCO2)c1cnc(N2CCOCC2)nc1 | -3.9 | -7.0 | 42.4* | -8.7 | 1.3
CCc1ccc(S(=O)(=O)c2cnc3ccc(C)cc3c2Nc2ccc(C)c(C)c2)cc1 | -4.7 | -43.6 | -14.7 | -6.4 | 0.3
Cc1ccc(NC(=O)Cn2c(=O)n(-c3ccc(CC(=O)NCc4ccco4)cc3)c(=O)c3sccc32)c(C)c1 | 14.8 | x | x | 69.3* | 43.9*
O=C(CN1CCN(Cc2ccc3c(c2)OCO3)CC1)N1CCCCC1 | 0.3 | 8.1 | 3.9 | -5.9 | -2.0
COc1cccc(C(=O)Nc2nc(-c3ccc4c(c3)NC(=O)C(C)O4)c(C)s2)c1 (centres undefined) | -8.2 | -0.1 | -0.1 | -9.3 | 0.5
COc1ccc(/C=C2\NC(=O)[C@H]3Cc4ccccc4CN3C2=O)cc1 | 45.6* | -7.3 | -2.5 | 0.9 | 10.2
COc1cccc(CNC(=O)[C@H](C)N2C(=O)N3CCc4c([nH]c5ccc(OC)cc45)[C@@]3(C)C2=O)c1 | -28.8 | -15.9 | 0.8 | 23.3 | -5.8
COc1ccc(S(=O)(=O)c2cnc3cc(OC)c(OC)cc3c2NCc2ccccc2)cc1 | -13.6 | -0.8 | -5.9 | -0.2 | -8.7
Cc1ccc(NC(=O)CCc2nc(CSc3nnc(-c4ccccc4)o3)no2)cc1C | -63.3 | 30.6* | 14.1 | 8.1 | 5.4
O=C(CSc1nnnn1-c1ccccc1)Nc1ccccc1 | 9.9 | 46.0* | 15.3 | 50.8* | 5.2
